# According to PubChem BioAssay (NCATS):
# Inconclusive results are not listed. Entries that show only a call come without a potency. A number with no mark means an inactive call. Calls of active or inactive are those of the source. Calls come from the whole dose curve; as a rule, active = well fitted curve in the direction sought with a large enough effect; inconclusive = small, poorly fitted or top-dose-only effect, or another doubt; inactive = no such curve, though single readings can be large; an effect the other way counts as inactive or inconclusive.
# Key:
# [1] = Primary qHTS for inhibitors of La Crosse Virus (LACV) - induced cell death in SH-SY5Y cells (AID 1508616);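 note: top concentration of the series differs between compounds; higher means more rescue of cells from virus-induced death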
# In short: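 Screening measures cell viability in LACV-infected SH-SY5Y cultures. Compound was added before virus (0.01 MOI), and ATP was detected by luminescence 6 days later.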
# [2] = Primary qHTS for small molecule stabilizers of the endoplasmic reticulum resident proteome: Secreted ER Calcium Modulated Protein (SERCaMP) assay (AID 1508630)
# In short: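 The SH-SY5Y reporter protocol was run at 3 concentrations up to 38.3 uM (primary) or 11 concentrations (follow-up): 16 h compound, 100 nM thapsigargin for 4 h, then extracellular luciferase luminescence.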
# [3] = target: Calcium and integrin-binding protein 1 (Homo sapiens) (UniProt Q99828); assay: Primary qHTS for Identification of Calcium Integrin Binding Protein 1 (CIB1) Competitor (AID 1508620);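 note: GST tagged CIB1 binding a fluorescein labelled alphaIIb integrin peptide tracer; top concentration of the series differs between compounds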
# In short: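 Fluorescence polarization competition: CIB1-GST (1 uM final) preincubated with compound 15 min at room temperature, then FITC-labeled alphaIIb peptide (100 nM final) added for another 15 min. Polarization read at Ex 480/Em 540.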
# [4] = target: Calcium and integrin-binding protein 1 (Homo sapiens) (UniProt Q99828); assay: Confirmatory qHTS for Identification of Calcium Integrin Binding Protein 1 (CIB1) Competitor (AID 1508617); note: nearly all actives have a fitted effect of over 65% in size; note: potency is the fitted concentration of half-maximal effect
# In short: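 Compounds at up to 114 uM final met 1 uM GST-tagged CIB1 for 15 min at room temperature (HEPES pH 7.4, 5 mM CaCl2). FITC-labelled alphaIIb peptide, 100 nM, added; polarization read after 15 min more.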
# [5] = Counterscreen qHTS for small molecule stabilizers of the endoplasmic reticulum resident proteome: GLuc-NoTag assay (AID 1508627); note: series mostly up to about 76 µM
# In short: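 Secreted GLuc lacking the SERCaMP modification is measured in SH-SY5Y cells exposed to compound for 19 h and then to thapsigargin (100 nM, 4 h) to deplete ER calcium; hits retested at 11 concentrations, up to 76.6 uM.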
# Calcium and integrin-binding protein 1 (Homo sapiens), sequence (Q99828 whole entry, looked up): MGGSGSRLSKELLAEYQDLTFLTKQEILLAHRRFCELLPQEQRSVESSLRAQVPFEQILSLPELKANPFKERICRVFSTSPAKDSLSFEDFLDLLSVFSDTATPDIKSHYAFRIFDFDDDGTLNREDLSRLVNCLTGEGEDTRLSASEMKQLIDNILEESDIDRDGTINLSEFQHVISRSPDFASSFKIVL
structure (smiles),measurement,setting,value
CCN(CC)CCOc1ccc(C(O)(Cc2ccc(Cl)cc2)c2ccc(C)cc2)cc1 (configuration not stated),Potency,[1],inactive
same,Potency,[2],inactive
C#C[C@]1(OC(C)=O)CC[C@H]2[C@@H]3CCC4=C[C@@H](OC(C)=O)CC[C@@H]4[C@H]3CC[C@@]21C,Potency,[1],inactive
same,Potency,[2],inactive
CC(C)n1nc(-c2cc3cc(O)ccc3[nH]2)c2c(N)ncnc21,Potency,[1],inactive
same,Potency,[2],inactive
CCN1CCCC1=O,Potency,[3],inactive
CC(=O)OCC(=O)[C@@]1(OC(C)=O)[C@@H](C)C[C@H]2[C@@H]3C[C@H](F)C4=CC(=O)C=C[C@]4(C)[C@@]3(F)[C@@H](O)C[C@@]21C,Potency,[1],inactive
same,Potency,[2],inactive
CCOC(=O)OC(C)OC1=C(C(=O)Nc2ccccn2)N(C)S(=O)(=O)c2ccccc21 (configuration not stated),Potency,[3],inactive
CCCCS(=O)(=O)N[C@@H](Cc1ccc(OCCCCC2CCNCC2)cc1)C(=O)O,Potency,[3],inactive
NC(=O)c1cc[n+](CC2=C(C(=O)[O-])N3C(=O)[C@@H](NC(=O)Cc4cccs4)[C@H]3SC2)cc1,Potency,[3],inactive
C[C@@H](CN(C)C)CN1c2ccccc2Sc2ccccc21,Potency,[3],inactive
C#C[C@]1(O)CC[C@H]2[C@@H]3CCC4=CC(=O)CC[C@@H]4[C@H]3CC[C@@]21C,Potency,[1],inactive
same,Potency,[2],inactive
Cc1c(N(C)CS(=O)(=O)O)c(=O)n(-c2ccccc2)n1C,Potency,[3],inactive
same,Potency,[2],inactive
CC(C)=CCC1C(=O)N(c2ccccc2)N(c2ccccc2)C1=O,Potency,[1],inactive
same,Potency,[2],inactive
Oc1ccc(Cl)cc1Sc1cc(Cl)ccc1O,Potency,[1],inactive
same,Potency,[2],inactive
CCCCOc1ccc(C(=O)CCN2CCCCC2)cc1,Potency,[1],inactive
same,Potency,[2],inactive
Cc1ccc(Nc2c(F)cccc2Cl)c(CC(=O)O)c1,Potency,[3],inactive
C[C@]12C=CC(=O)C=C1[C@@H](F)C[C@@H]1[C@@H]2[C@@H](O)C[C@@]2(C)[C@H]1CC[C@]2(O)C(=O)CO,Potency,[1],inactive
same,Potency,[2],inactive
CCCSS/C(CCO)=C(\C)N(C=O)Cc1cnc(C)nc1N,Potency,[1],inactive
same,Potency,[2],inactive
Cc1nc2n(c(=O)c1CCN1CCC(c3noc4cc(F)ccc34)CC1)CCC[C@H]2O,Potency,[1],inactive
same,Potency,[2],inactive
C=CCc1ccc(O)c(OC)c1,Potency,[1],inactive
same,Potency,[2],inactive
Cc1cc(=O)n(-c2ccccc2)n1C,Potency,[1],inactive
same,Potency,[2],inactive
NCCC(O)(P(=O)(O)O)P(=O)(O)O,Potency,[3],inactive
CCCCC(CC)CN=C(N)NC(N)=NCCCCCCN=C(N)NC(N)=NCC(CC)CCCC (configuration not stated),Potency,[4],28.2 µM (active)
same,Potency,[2],inactive
CC(C)(C)NC(=O)[C@@H]1CN(Cc2cccnc2)CCN1C[C@@H](O)C[C@@H](Cc1ccccc1)C(=O)N[C@H]1c2ccccc2C[C@H]1O,Potency,[1],inactive
same,Potency,[2],inactive
CCCCCCCCCCCCCCNCCO,Potency,[3],inactive
CCCCCCCCCCCCCCCC[N+](C)(C)CCN(Cc1ccc(OC)cc1)c1ncccn1,Potency,[4],inactive
same,Potency,[2],inactive
COC(=O)[C@@H]1CC2=CC(=O)CC[C@]2(C)[C@@]23O[C@@H]2C[C@@]2(C)[C@@H](CC[C@@]24CCC(=O)O4)[C@H]13,Potency,[1],inactive
same,Potency,[2],inactive
Cc1c(C(N)=O)cc([N+](=O)[O-])cc1[N+](=O)[O-],Potency,[1],inactive
same,Potency,[2],inactive
Nc1ccc(/C=C/c2ccc(N)cc2S(=O)(=O)O)c(S(=O)(=O)O)c1,"activity change, negative = inhibition",[3],-1.2% [at 1.07 µM]
O=C(N/N=C/c1ccccc1O)c1ccncc1,Potency,[3],inactive
CC(C)(C)CC(C)(C)c1ccc(OCCOCC[N+](C)(C)Cc2ccccc2)cc1,Potency,[1],inactive
same,Potency,[2],inactive
CCOC(=O)/C=C(C)/C=C/C=C(C)/C=C/c1c(C)cc(OC)c(C)c1C,Potency,[1],inactive
same,Potency,[2],inactive
O=c1[nH]c(=O)n([C@H]2C[C@H](O)[C@@H](CO)O2)cc1C(F)(F)F,Potency,[3],inactive
O=C(CCCN1CCC(O)(c2ccc(Br)cc2)CC1)c1ccc(F)cc1,Potency,[2],inactive
Cc1ccccc1C(=O)Nc1ccc(C(=O)N2CCCC(N(C)C)c3ccccc32)cc1 (configuration not stated),Potency,[3],inactive
same,Potency,[2],inactive
Cc1cc(N)c2cc(NC(=O)Nc3ccc4nc(C)cc(N)c4c3)ccc2n1,Potency,[3],inactive
same,Potency,[2],inactive
CO/N=C1\CN(c2nc3c(cc2F)c(=O)c(C(=O)O)cn3C2CC2)CC1CN (configuration not stated),Potency,[3],inactive
same,Potency,[2],inactive
CC/C(=C(/CC)c1ccc(O)cc1)c1ccc(O)cc1,Potency,[2],inactive
COc1cc(-c2ccc(=O)[nH]n2)ccc1OC(F)F,Potency,[3],inactive
same,Potency,[2],inactive
C[C@]12CC[C@@H]3c4ccc(O)cc4CC[C@H]3[C@@H]1C[C@@H](O)[C@@H]2O,Potency,[3],inactive
same,Potency,[2],inactive
O=C(Nc1ccc(Cl)c(Cl)c1)C1CC1,Potency,[2],inactive
Oc1c(I)cc(I)c2cccnc12,Potency,[3],inactive
same,Potency,[2],inactive
CC(Cc1cccc(C(F)(F)F)c1)NCCOC(=O)c1ccccc1 (configuration not stated),Potency,[3],inactive
same,Potency,[2],inactive
CCCCOc1ccc(OCCCN2CCOCC2)cc1,Potency,[3],inactive
same,Potency,[2],inactive
NC(=NCCCCCCN=C(N)/N=C(\N)Nc1ccc(Cl)cc1)/N=C(\N)Nc1ccc(Cl)cc1,Potency,[2],inactive
CCN(CCCCOC(=O)c1ccc(OC)c(OC)c1)C(C)Cc1ccc(OC)cc1 (configuration not stated),Potency,[2],inactive
O=S1(=O)c2cccc3cccc(c23)N1CCCN1CCN(c2ccc(F)cc2)CC1,Potency,[3],inactive
same,Potency,[2],inactive
C=C1C[C@H]2[C@@H]3C=C(C)C4=CC(=O)CC[C@]4(C)[C@H]3CC[C@]2(C)[C@@]1(OC(C)=O)C(C)=O,Potency,[3],inactive
same,Potency,[2],inactive
COc1cccc2c1C(=O)c1c(O)c3c(c(O)c1C2=O)C[C@@](O)(C(=O)CO)C[C@@H]3O[C@H]1C[C@H](N)[C@H](O)[C@H](C)O1,Potency,[2],inactive
Nc1ccc(C(=O)Nc2ccccc2N)cc1,Potency,[2],inactive
CC(=O)Nc1c(I)cc(I)c(C(=O)O)c1I,Potency,[2],inactive
CN1CCN(C(c2ccccc2)c2ccccc2)CC1,outcome,[5],inactive
COCc1c(C(C)C)nc(C(C)C)c(/C=C/[C@@H](O)C[C@@H](O)CC(=O)O)c1-c1ccc(F)cc1,Potency,[2],inactive
CC(Cc1ccccc1)(NC(=O)CN)c1ccccc1 (configuration not stated),Potency,[3],inactive
same,Potency,[2],inactive
COc1c(C)c2c(c(O)c1C/C=C(\C)CCC(=O)O)C(=O)OC2,Potency,[3],inactive
same,Potency,[2],inactive
